This passage reports activation and Potency results from PubChem BioAssay (NCATS).

For assay [1], the target named is Cellular tumor antigen p53 (Homo sapiens) (UniProt P04637). Briefly: Primary qHTS for small molecule compounds that upregulate eGFP-tagged delta133p53alpha (in N-terminal) cells. (AID 2060322). Further: nearly all actives have a fitted effect of over 75% in size. Further: potency means the concentration at half of the fitted maximal effect.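 On activation: cells pre-induced with doxycycline then dosed without doxycycline; series mostly up to about 56 µM; 0% = DMSO vehicle and 100% = reference activator.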 The conditions noted are these: NCI-H358 eGFP-delta133p53alpha fluorescence, 24 h; activation: stronger effect = higher value. The method, boiled down: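 NCI-H358 cells pre-induced 24 h with 10 ng/ml doxycycline for eGFP-delta133p53alpha, plated dox-free and exposed 24 h at 37C to titrated compounds. Fixed, Hoechst-stained; gated GFP peak intensity by laser scanning cytometry, normalized to DMSO (0%) and 57.5 uM 5-azacytidine (100%).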
Sequence of Cellular tumor antigen p53 (Homo sapiens) (P04637 whole entry, looked up): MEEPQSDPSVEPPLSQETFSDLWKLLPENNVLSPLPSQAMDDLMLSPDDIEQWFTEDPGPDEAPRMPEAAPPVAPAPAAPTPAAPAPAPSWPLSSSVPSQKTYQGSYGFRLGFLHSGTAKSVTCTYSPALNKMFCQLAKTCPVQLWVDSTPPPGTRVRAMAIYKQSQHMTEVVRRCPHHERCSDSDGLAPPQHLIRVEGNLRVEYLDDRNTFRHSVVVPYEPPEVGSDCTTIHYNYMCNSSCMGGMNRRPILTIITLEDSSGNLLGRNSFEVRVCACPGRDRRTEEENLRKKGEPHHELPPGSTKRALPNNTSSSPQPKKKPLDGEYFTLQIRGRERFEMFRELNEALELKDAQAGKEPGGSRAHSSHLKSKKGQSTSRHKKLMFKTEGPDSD
Background: qHTS replaces the single test concentration by a dilution series.

Assay [2] concerns the target Aldehyde dehydrogenase, mitochondrial (Homo sapiens) (UniProt P05091). Briefly: qHTS for Inhibitors of the Aldehyde Dehydrogenase Family (ALDH2) Primary screen (AID 2061308).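 Further: plate controls were vehicle for no effect and reference inhibitor for full effect; nearly all actives have a fitted effect of over 55% in size.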
In assay [3] the target is Retinaldehyde dehydrogenase 3 (Homo sapiens) (UniProt P47895). Briefly: qHTS for Inhibitors of the Aldehyde Dehydrogenase Family (ALDH1A3) Validation screen (AID 2061312). Further: on the % scale 0 is the no-effect control and ±100 the full control effect; nearly all actives have a fitted effect of over 45% in size.
Assay [4] has the same target. Briefly: qHTS for Inhibitors of the Aldehyde Dehydrogenase Family (ALDH1A3) Primary screen (AID 2061315).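 Further: plate controls were DMSO vehicle for no effect and reference inhibitor for full effect.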
The nature of assay [5]: BET inhibitor-based combinations targeting novel dependencies in MECOM-rearranged (r) AML: OCI-AML3 cell line (AID 2202232). Further: nearly all actives have a fitted effect of over 35% in size. Further: potency means the concentration at half of the fitted maximal effect. The conditions noted are these: Potency: OCI-AML3 viability. The method, boiled down:
(§1)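 Each compound was tested at eleven concentrations on cells seeded at 500/well. After two days' incubation, ATP-based luminescence reported viability; responses relative to DMSO and blank wells yielded AUC and cell-line-centred Z-AUC.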

The nature of assay [6]: BET inhibitor-based combinations targeting novel dependencies in MECOM-rearranged (r) AML: MV-4-11 cell line (AID 2202233). Further: nearly all actives have a fitted effect of over 45% in size. Further: potency means the concentration at half of the fitted maximal effect. The method, boiled down:
(§2)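 First, 500 cells per well were seeded; next, drugs were pinned as 11-point doses; then plates sat 48 hr in the incubator; finally CellTiter-Glo was added and luminescence read, with AUC and Z-AUC computed.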

A short description of assay [7]: BET inhibitor-based combinations targeting novel dependencies in MECOM-rearranged (r) AML: UCSD-AML1 cell line (AID 2202235). Further: nearly all actives have a fitted effect of over 40% in size. Further: potency means the concentration at half of the fitted maximal effect. The method, boiled down: as §2
Assay [8] can be described thus: BET inhibitor-based combinations targeting novel dependencies in MECOM-rearranged (r) AML: AML-194 cell line (AID 2202237; further: nearly all actives have a fitted effect of over 40% in size; further: potency means the concentration at half of the fitted maximal effect). The method, boiled down:
as §1

Assay [9] is described as follows: BET inhibitor-based combinations targeting novel dependencies in MECOM-rearranged (r) AML: HNT-34 cell line (AID 2202234). Further: potency means the concentration at half of the fitted maximal effect; nearly all actives have a fitted effect of over 35% in size. A digest of the protocol: as §2
Assay [10] is described as follows: BET inhibitor-based combinations targeting novel dependencies in MECOM-rearranged (r) AML: AML-191 cell line (AID 2202236; further: nearly all actives have a fitted effect of over 35% in size; further: potency means the concentration at half of the fitted maximal effect). The method, boiled down:
as §1

Several values for one entry are separate records, joined by “and”; a condition that tells them apart may be missing. Identical values can stand only once. Records with an inconclusive call do not appear. Values without a mark were called inactive. Activity calls are given as the source filed them. The call rests on the fitted dose curve; in most records, active means well fitted curve in the direction sought with a large enough effect; inconclusive means small, poorly fitted or top-dose-only effect, or another doubt; inactive means no such curve, though single readings can be large; an effect the other way counts as inactive or inconclusive.

On to `Cc1nc2c([nH]1)CCN(C(=O)c1ccc(NC(=O)c3ccccc3-c3ccccc3)cc1)c1ccccc1-2`, for which, in assay [1], the activation was -5.73% and -5.25%. Moreover, the Potency result in assay [2], in assay [3], in assay [4], in assay [7] and in [8] was “inactive” in each case. Further, the Potency in assay [5] was 14.8 µM (active); in assay [6], 20.9 µM (active).
`CN(C)N(C)C(=O)[C@@]1(Cc2ccccc2)CCCN(C(=O)[C@@H](Cc2c[nH]c3ccccc23)NC(=O)C(C)(C)N)C1`: in assay [1], the activation is -17.2%. The Potency entry in assay [2], in assay [3], in assay [4], in [7], in assay [10] and in assay [8] was “inactive” throughout. Moreover, in assay [9], the Potency was 16.6 µM (active).
With `c1ccc(CNc2nc(N3CCOc4ccccc43)nc3c2CCCC3)cc1`, in assay [1], the activation was -5.48% and -6.21%. Further, the Potency entry in assay [2], in assay [3], in [4], in [5], in assay [7] and in [8] was “inactive” each time.
With `COc1ccc2c(Oc3ccc(NC(=O)c4c(C)n(CC(C)(C)O)n(-c5ccccc5)c4=O)cc3F)ccnc2c1`, the activation in assay [1] is -9.3% and -1.91%. The Potency result in assay [2], in [3], in assay [4] and in [7] was “inactive” each time. The figures for the Potency in assay [6] and in assay [10] were 0.209 µM (active) and 20.9 µM (active), respectively.
On to `COC1CCN(C(=O)c2cc(Cc3n[nH]c(=O)c4ccccc34)ccc2F)CC1`, for which the activation in assay [1] is 4.47%. The Potency entry in assay [2], in assay [3] and in [4] was “inactive” in each case. The Potency in assay [6] is 16.6 µM (active); in [10], 18.6 µM (active).
For the compound `C[C@@H](NC(=O)c1ncnc(N)c1Cl)c1ncc(C(=O)Nc2cc(C(F)(F)F)c(Cl)cn2)s1`, the activation in [1] was 19.6%. The Potency result in [2], in assay [3] and in [4] was “inactive” in each case. The Potency was 2.35 µM (active) in [9] and 8.33 µM (active) in assay [7].
For the compound `Cc1cc(N2CCOCC2)ccc1Nc1nc(NC2CCCCC2)c2[nH]cnc2n1`, in [1], the activation is 7.16%. Besides, the Potency result in assay [2], in assay [3] and in assay [4] was “inactive” throughout. Further, the Potency in assay [6] was 1.32 µM (active); in assay [8] it was 4.17 µM (active).
Regarding `CCC[C@H](N[C@H]1CCc2cc(F)cc(F)c2C1)C(=O)Nc1cn(C(C)(C)CNCC(C)(C)C)cn1`, the activation in assay [1] is -12.9%. Further, the Potency entry in assay [2], in assay [3], in [4], in assay [7] and in [8] was “inactive” in each case. For the same compound, the Potency in assay [5] was 11.8 µM (active).
`Cc1cc(C)cc(NC(=O)Cc2ccc(OC(C)(C)C(=O)O)cc2)c1`: the activation in assay [1] is -4.3%. For the same compound, the Potency result in [2], in assay [3], in assay [4], in assay [5], in [6] and in assay [7] was “inactive” in each case. In addition, the Potency result in [10] and in assay [8] was “inactive” each time.
As to `O=C(NCCCNc1nc(Nc2cccc(CN3CCOCC3)c2)ncc1C1CC1)C1CCC1`, the activation in assay [1] is -15.3%. The Potency entry in [2], in assay [3] and in [4] was “inactive” each time. The Potency was 0.417 µM (active) in [6] and 16.6 µM (active) in assay [9].
As to `Fc1ccc2[nH]ccc2c1-c1nc(N2CCOCC2)c2sc(CN3CCN(CC4CC4)CC3)cc2n1`, in assay [1], the activation was 22%. Also, the Potency result in assay [2], in assay [3] and in assay [4] was “inactive” each time. For the same compound, the Potency in [5] was 11.8 µM (active); in [6] it was 14.8 µM (active); in assay [9] it was 18.6 µM (active); in assay [7] it was 16.6 µM (active); in assay [10], 10.5 µM (active); in assay [8] it was 8.33 µM (active).
For `CC(C)N(CCCNC(=O)Nc1ccc(C(C)(C)C)cc1)C[C@H]1O[C@@H](n2cc(Br)c3c(N)ncnc32)[C@H](O)[C@@H]1O`, the activation in [1] is -6.7%. Moreover, the Potency entry in assay [2], in assay [3], in [4] and in assay [7] was “inactive” in each case. For the same compound, the Potency in assay [5] is 23.5 µM (active); in [6], 20.9 µM (active); in assay [9], 26.3 µM (active); in assay [8], 23.5 µM (active).
For `c1cc(OCCN2CCCCC2)cc(-c2n[nH]c3ccc(-c4ncn[nH]4)cc23)c1`, in [1], the activation was 5.89% and 12.9%. The Potency result in [2], in assay [3] and in assay [4] was “inactive” throughout. The Potency in assay [9] is 14.8 µM (active); in assay [7], 13.2 µM (active).
On to `COc1cc(C)c(Sc2cnc(NC(=O)c3ccc(CNC(C)C(C)C)cc3)s2)cc1C(=O)N1CCN(C(C)=O)CC1` (stereo not drawn), for which the activation in assay [1] was -11.2% and 19.6%. The Potency result in [2], in assay [3] and in [4] was “inactive” in each case. Also, the Potency in [5] is 20.9 µM (active); in [6], 7.42 µM (active); in [9], 16.6 µM (active); in assay [7], 16.6 µM (active); in assay [10], 16.6 µM (active); in assay [8], 14.8 µM (active).
Turning to `CN(C(=O)c1ccc(F)cc1C(F)(F)F)C1CCN(c2nnc(-c3ccnn3C)c3ccccc23)CC1`, the activation in assay [1] is 36.5% and 1.43%. Also, the Potency entry in [2], in [3], in assay [4], in [7] and in assay [8] was “inactive” in each case. The Potency in assay [6] is 16.6 µM (active).
On to `O=C1Nc2ccc(Cl)cc2[C@@](C#CC2CC2)(C(F)(F)F)O1`, for which the activation in assay [1] is 17.5% and 0%. Further, the Potency entry in assay [2], in [3], in assay [4] and in assay [7] was “inactive” in each case. Also, the Potency in assay [6] is 23.5 µM (active) and 20.9 µM (active).
As to `COCCN1CCN(Cc2ccc(-c3n[nH]c4c3C(=O)c3c(NC(=O)NN5CCOCC5)cccc3-4)cc2)CC1`, the Potency in [1] was 0.0757 µM (active); in [5], 0.166 µM (active); in assay [6] it was 0.0263 µM (active); in assay [9] it was 0.166 µM (active); in assay [7], 0.148 µM (active); in assay [10], 0.186 µM (active). Also, in assay [8], the Potency is 0.332 µM (active). Moreover, the Potency entry in assay [2], in assay [3] and in assay [4] was “inactive” throughout.
